An excerpt weighted towards active compounds, which were near 8.3% of everything screened.
Lassa entry inh: Lassa virus entry inhibition; AID 540256; actives 1.2% (n = 300,000); Lassa virus pseudotype entry inhibition, cell reporter; Potency, µM (top dose mostly 37.9 µM), inactives show at the highest dose activity change, negative = inhibition, usual class: inhibitors; calls by dose curve; tested in HEK293 cells; note: potency is the fitted concentration of half-maximal effect; nearly all actives have a fitted effect of over 50% in size
FMDV inh: blocks foot and mouth disease virus; AID 1159524; Potency, µM (titrated, usually from 57.9 µM), for the others: top-dose activity change, negative = inhibition, most hits filed as inhibitors; FMDV antiviral cell-based qHTS; actives 1.2% (n = 410,000); calls by dose curve; tested in HEK293T cells; note: read-out not given here; potency is the fitted concentration of half-maximal effect; nearly all actives have a fitted effect of over 45% in size
Marburg entry inh: inhibitors of Marburg virus binding or cell entry | Marburg virus pseudotyped entry inhibition, cell reporter | Potency, µM (series often up to 37.8 µM), for the others: top-dose activity change, negative = inhibition, actives largely listed as inhibitors | actives 1.8% (n = 300,000); calls by dose curve; tested in HEK293 cells; note: potency is the fitted concentration of half-maximal effect
FBPA Giardia inh: Giardia lamblia aldolase inhibition | purified Giardia FBPA | Potency, µM (top dose mostly 59.6 µM), for inactives: top-dose activity, negative = inhibition, most hits filed as inhibitors | actives 0.71% (n = 290,000) | AID 2451; note: potency is the fitted concentration of half-maximal effect; nearly all actives have a fitted effect of over 55% in size
Target sequence (A8B2U2 whole entry, looked up): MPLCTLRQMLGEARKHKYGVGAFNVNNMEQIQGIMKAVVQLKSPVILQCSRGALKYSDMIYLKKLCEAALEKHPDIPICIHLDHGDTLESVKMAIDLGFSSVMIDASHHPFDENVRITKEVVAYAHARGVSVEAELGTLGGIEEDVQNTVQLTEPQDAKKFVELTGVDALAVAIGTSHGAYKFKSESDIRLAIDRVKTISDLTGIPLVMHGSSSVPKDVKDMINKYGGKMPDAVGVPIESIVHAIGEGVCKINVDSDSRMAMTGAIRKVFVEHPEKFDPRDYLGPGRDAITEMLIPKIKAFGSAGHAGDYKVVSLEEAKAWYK
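Giardia FBPA (40 nM reagent) was preincubated 10 min at RT with compound (up to 57.5 uM final), then substrate plus GAPDH/TPI/NAD/arsenate coupling system with diaphorase/resazurin was added; resorufin fluorescence (525/598 nm) was read after 20 min.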
HCV inh: HCV inhibition. Huh7.5.1 HCVcc-Cre infection, luciferase reporter, 44 h. Potency, µM (top dose mostly 41.8 µM), inactives show at the top dose activity change, negative = inhibition, actives largely listed as inhibitors. actives 3.4% (n = 340,000). AID 651820; note: potency is the fitted concentration of half-maximal effect
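Luciferase read-out (15 sec integration) after a 15 min room-temperature substrate step quantifies HCVcc-Cre infection. Cells, 1,000 per well, had compound added 4 h post-plating, then virus at ~0.5 moi, and were cultured 44 h.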
HCMV antiviral: blocks human cytomegalovirus replication; AID 1259415; HFF cells, HCMV-luciferase reporter, 72 h; stronger effect = lower value; actives 4.5% (n = 410,000); activity change, negative = inhibition, % at 57.5 µM; in the data active = activity change below about -60%; inconclusive = no clear call, values can overlap the other calls; inactive = above about -39%
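After 16 h attachment at 37C, HFF cells received test compound and HCMV-luciferase (1 PFU/cell); reporter luminescence read 72 h later, data normalized against buffer-only and known inhibitor Salinomycin.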
Starred values were filed as active, the others as inactive; ? = inconclusive; / = no result given; [ ] = remark or other dose. Unless noted, calls come from the whole dose curve; as a rule, active = well fitted curve in the direction sought with a large enough effect; inconclusive = small, poorly fitted or top-dose-only effect, or another doubt; inactive = no such curve, though single readings can be large; an effect the other way counts as inactive or inconclusive. % is set by controls: 0 for no effect and ±100 for the full control effect.

SMILES | Lassa entry inh | FMDV inh | Marburg entry inh | FBPA Giardia inh | HCV inh | HCMV antiviral
CCOc1cccc(/C=C/c2ccc3cccc(O)c3n2)c1OC | ? | -16% | ? | 23% | ? | -93*
Cc1nc(SCC(=O)NC(C)(C#N)C2CC2)c2c(-c3cccs3)csc2n1 (centres undefined) | ? | 0% | ? | 8% | 10µM* | -29
COC(=O)[C@H](Cc1ccccc1)N1C[C@@H](N2CCC[C@@H]2C)C[S+]1(=O)[O-] | -7%[46.1 µM] | / | / | / | / | /
CC1(C)C=Cc2cc3ccc(=O)oc3cc2O1 | / | 29% | / | 8% | -7% | -30
COc1ccc(CN(C(=O)c2snc(C(N)=O)c2N)C(C)C(=O)NCc2ccc(F)cc2)cc1 (centres undefined) | / | 9% | 2%[46.1 µM] | -10% | ? | -12
O=c1c(F)cn([C@H]2CCCO2)c(=O)n1Cc1ccccc1Cl | / | / | 2% | / | / | /
O=C(NCc1ccccc1)C1=C[C@H](c2ccccc2)C[C@H](OCc2ccc(CO)cc2)O1 | / | 14% | / | / | -4% | -91*
CC(C)C[C@@H]1CN(CCCC[C@H]2CNC(=O)C(=O)N2CCC2CCCCC2)C(=O)C(=O)N1CCC1CCCCC1 | / | ? | / | / | / | -15
Cc1nc2ccc(NC(=O)c3cccc(S(=O)(=O)N4CC(C)OC(C)C4)c3)cc2s1 (centres undefined) | ? | 20µM* | -28%[46.1 µM] | -7% | 2.8µM* | 0
CC1COCC(C)N1C1=C(Cl)C(=O)c2ccccc2C1=O (centres undefined) | ? | 40µM* | ? | / | 11µM* | 91
CCN1C(=O)CCN(C2CCCC2)c2nc(Nc3ccc(C(=O)NC4CCN(C)CC4)cc3OC)ncc21 | / | 19% | / | / | 29%[8.37 µM] | -73*
Cc1nnc(N/N=C/c2ccccc2O)n1N | ? | 26% | ? | 7.1µM* | 22% | -104*
CCCS(=O)(=O)c1nc(S(=O)(=O)c2ccc(C)cc2)c(N2CCN(CC)CC2)s1 | / | -2% | / | -1% | 16% | -80*
O=C(Nc1ccc(OC(F)(F)F)cc1)C1CCCN(C(=O)c2ccc(Cl)cc2)C1 (centres undefined) | / | -17% | / | / | 7.9µM* | -39
C=CCN1C(=O)/C(=C\c2ccc(OC(=O)c3ccco3)c(OC)c2)SC1=S | / | 37% | / | -2% | -15% | -29
CC[C@]12c3[nH]c4ccc(Cl)cc4c3CCN1C(=O)[C@@H](CC(=O)NCCN1CCOCC1)C[C@@H]2C(=O)N1CCN(C(=O)c2ccco2)CC1 | / | -19% | / | / | -1% | -28
NCCC[C@@H](CC(=O)N[C@@H]1CCCC[C@H]1C(=O)N[C@H](CC(=O)N[C@@H](CCC(=O)O)CC(=O)O)Cc1ccccc1)NC(=O)C[C@H](Cc1ccccc1)NC(=O)[C@@H]1CCCC[C@H]1N | / | / | / | -22% | / | /
COc1c(OC(C)=O)ccc(/C=C/c2ccc3cccc(OC)c3n2)c1[N+](=O)[O-] | -18% | 7% | ? | -11% | ? | 34
C=C1CCC[C@]2(C)C[C@H]3OC(=O)C(CNC(C)(CO)CO)[C@H]3CC12 (some centres undefined) | 9% | -21% | ? | 6% | -9% | -86*
Cc1cc(C)c(NC(=O)Cn2c(=O)n(-c3ccc(F)cc3)c(=O)c3c(C)c(C(=O)N(C)C)sc32)c(C)c1 | -2%[46.1 µM] | -1% | / | / | / | 13
CCCSc1nnc(NC(=O)Nc2ccccc2)s1 | 12% | 6% | -23% | 2% | 8% | -99*
COc1ccc(C(=O)OCCc2sc[n+](CC(=O)c3ccccc3)c2C)cc1 | 2% | -16% | -1%[46.1 µM] | -16% | ? | ?
COc1cccc(NC(=O)c2cc3c(=O)n(C)c4ccccc4c3n2C)c1 | 27%[46.1 µM] | -15% | 15%[46.1 µM] | / | / | -8
CNC(=O)Oc1ccc(-c2cn3cc(Cl)ccc3n2)cc1 | 7.3µM* | ? | 8.2µM* | -22% | ? | ?
Cc1ccc(-c2nc(CS(=O)CC(=O)NCc3ccc(Cl)cc3)c(C)o2)cc1 (centres undefined) | / | -12% | / | 3% | 11µM* | 5
SMILES | Lassa entry inh | FMDV inh | Marburg entry inh | FBPA Giardia inh | HCV inh | HCMV antiviral
COc1ccc(NC(=O)C2CCC(C(C)(C)C)CC2)cc1S(=O)(=O)N1CCCCC1 (centres undefined) | ? | 18µM* | 11µM* | -2% | -29% | -86*
CCOc1cc(/C=N/O)ccc1OCc1ccc(F)cc1 | 5% | 5% | ? | -18% | 7.1µM* | -30
CC(CCN1CCCCc2nc(C)c(C)cc21)=NO[C@@H](C)CN1CCCCc2nc(C)c(C)cc21 | ? | / | 6%[14.2 µM] | / | / | /
S=c1[nH]nc(-c2ccccn2)n1/N=C/c1ccccc1 | -3% | -7% | -1% | -26% | 41% | 5
CCOc1ccc(CCNC(=O)c2cnc(C)cn2)cc1OCC | / | -6% | / | / | -8% | /
CCOC(=O)c1c(C)[nH]c2cc(Br)c(OC)cc12 | 2% | 3% | -25% | -4%[12.9 µM] | 5.6µM* | 27
O=C(NNc1nc(-c2ccccc2)cs1)c1cccs1 | ? | 22% | ? | 5% | ? | -8
N#C/C(=C\c1ccc(Sc2ccccc2)o1)c1nc2ccccc2[nH]1 | ? | -16% | 6% | 2% | ? | -1
C[C@@H]1O[C@H](O[C@@H]2CC[C@@]3(C=O)[C@H]4CC[C@@]5(C)[C@@H](C6=CC(=O)OC6)CC[C@@]5(O)[C@@H]4CC[C@]3(O)C2)C[C@H](O)[C@@H]1O | / | / | / | 7%[21.7 µM] | / | /
CCOC(=O)c1c(NC(=O)CSc2c[nH]c3ccccc23)sc2c1CCCC2 | ? | ? | 13µM* | 4% | 11µM* | -17
O=C(c1ccc2c(c1)CCN2S(=O)(=O)c1ccc(Cl)cc1)N1CCN(c2ccccc2F)CC1 | -16%[46.1 µM] | -28% | 1%[46.1 µM] | / | / | -21
CCN(Cc1ccccc1)S(=O)(=O)c1ccc(C(=O)Nc2nnc(-c3ccccc3OC)o2)cc1 | ? | -23% | ? | ? | 7% | -61*
CC(C)=CCC/C(C)=C/CNC(=O)C[C@H]1C[C@H](C(=O)N2CCOCC2)[C@@]2(C)c3[nH]c4ccc(Cl)cc4c3CCN2C1=O | / | ? | 0% | / | 8% | -86*
CC1CCC(Nc2nc3c(-c4ccc(Cl)cc4)nnn3c3ccccc23)CC1 (centres undefined) | ? | -11% | 0%[46.1 µM] | / | / | 28
CCc1ccc(C(=O)c2cncc(Br)c2)cc1 | 5% | -3% | ? | -2% | 9% | -69*
